According to PubChem BioAssay (Tox21):
Inconclusive results are not listed. The source made the active and inactive calls. The call rests on the fitted dose curve; in most records, active means well fitted cell-killing curve with a large enough effect in the repeat runs; inconclusive means weak or mixed curves; inactive means no such curve, though single readings can be large or run the other way.
On the % scale 0 is the no-effect control and ±100 the full control effect.

Test: qHTS assay to identify small molecule agonists of the peroxisome proliferator-activated receptor delta (PPARd) signaling pathway - cell viability counter screen (AID 743211); further: nearly all actives have a fitted effect of over 55% in size
Settings: PPARd-bla HEK293H viability, CellTiter-Glo luminescence, 17 h; series mostly up to 62.6 µM; activity change, negative = cytotoxicity: at the top concentration
How it was run: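 Viability of GeneBLAzer PPARd UAS-bla HEK293H cells was assessed after 17 h compound incubation at 37C, using CellTiter-Glo reagent added after the reporter read and luminescence recorded 30 min later.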
In the case of O=C(O)CCSSCCC(=O)O, the “activity change, negative = cytotoxicity” value is reported as -0.232% [at 81.1 µM] (inactive).
With COc1ccc(-c2cc(=O)c3c(O)cc(O[C@@H]4O[C@H](CO[C@@H]5O[C@@H](C)[C@H](O)[C@@H](O)[C@H]5O)[C@@H](O)[C@H](O)[C@H]4O)cc3o2)cc1O the “activity change, negative = cytotoxicity” value was 1.82% (inactive).
With NNc1nnc(NN)c2ccccc12 the “activity change, negative = cytotoxicity” value was 0.165% (inactive).
For O=C(CS(=O)Cc1ccco1)NC/C=C\COc1cc(CN2CCCCC2)ccn1 (stereo not drawn), the “activity change, negative = cytotoxicity” value was -0.0252% (inactive).
For COc1cc(N)ccc1C, the “activity change, negative = cytotoxicity” value was -3.57% (inactive).
For COc1ccc(S(=O)(=O)N2c3ccc(Cl)cc3[C@@](O)(c3ccccc3Cl)[C@H]2C(=O)N2CCC[C@@H]2C(N)=O)cc1OC, the “activity change, negative = cytotoxicity” value was -0.291% (inactive).
For Cc1ccc2c(c1)OCC(=O)CO2, the “activity change, negative = cytotoxicity” value was 9.31% (inactive).
With Cc1nc2n(c(=O)c1CCN1CCC(c3noc4cc(F)ccc34)CC1)CCC[C@H]2O the “activity change, negative = cytotoxicity” value was -8.08% [at 29.1 µM] (inactive).
With CC(CN)CC(C)(C)CCN (stereo not drawn) the “activity change, negative = cytotoxicity” value was 5.42% [at 81.1 µM] (inactive).
With COC(=O)c1ccccc1C(=O)c1ccc(OCCN2CCCCC2)cc1 the “activity change, negative = cytotoxicity” value was -0.27% (inactive).
For Nc1nnc(-c2cccc(Cl)c2Cl)c(N)n1, the “activity change, negative = cytotoxicity” value was 10.6% (inactive).
With O=C1c2ccccc2C(=O)C1c1ccccc1 the “activity change, negative = cytotoxicity” value was 1.5% (inactive).
For CCCCOC(=O)c1ccccc1, the “activity change, negative = cytotoxicity” value was 0.0164% (inactive).
